Source: PubChem
Sampled rows, rich in hits. Any-hit rate of the full collection: about 18%.
TDP1 inh: blocks human tyrosyl-DNA phosphodiesterase 1; recombinant TDP1, AlphaScreen DNA substrate cleavage; Potency, µM (highest dose often 130 µM), actives largely listed as inhibitors; actives 0.28% (n = 350,000); AID 485290; note: nearly all actives have a fitted effect of over 40% in size
Target sequence (Q9NUW8 whole entry, looked up): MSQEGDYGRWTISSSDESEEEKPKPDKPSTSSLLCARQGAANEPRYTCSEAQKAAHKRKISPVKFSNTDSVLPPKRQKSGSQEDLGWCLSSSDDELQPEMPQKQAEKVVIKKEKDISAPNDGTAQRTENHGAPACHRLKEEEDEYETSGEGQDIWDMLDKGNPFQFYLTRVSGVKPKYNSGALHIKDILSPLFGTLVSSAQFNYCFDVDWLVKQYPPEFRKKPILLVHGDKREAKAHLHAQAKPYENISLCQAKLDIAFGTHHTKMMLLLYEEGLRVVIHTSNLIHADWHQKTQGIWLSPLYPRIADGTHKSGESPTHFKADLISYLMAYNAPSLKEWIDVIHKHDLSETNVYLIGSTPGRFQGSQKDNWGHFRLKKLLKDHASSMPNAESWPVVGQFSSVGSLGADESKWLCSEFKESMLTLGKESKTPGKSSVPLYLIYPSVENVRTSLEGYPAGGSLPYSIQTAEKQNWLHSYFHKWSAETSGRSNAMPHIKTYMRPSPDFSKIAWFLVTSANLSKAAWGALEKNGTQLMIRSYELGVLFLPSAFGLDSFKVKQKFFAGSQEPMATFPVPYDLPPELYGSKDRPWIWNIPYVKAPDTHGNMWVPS
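E. coli-derived human Tdp1, 1 nM final. Cpd preinc 15 min RT; substrate 15 nM final, 5 min RT; AS bead mix 10 ug/ml final, 10 min RT. Signal loss = tyrosine-FITC cleavage. No-enzyme wells = max signal.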
TDP1 cell noCPT: qHTS for Inhibitors of human tyrosyl-DNA phosphodiesterase 1 (TDP1): qHTS in cells in absence of CPT; DT40 Tdp1-/- hTDP1 cells, no CPT, ATP luminescence, 48 h; Potency, µM (top dose mostly 46.2 µM), actives largely listed as inhibitors; actives 15% (n = 420,000); note: nearly all actives have a fitted effect of over 55% in size
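Cells were dispensed at 400 per well, compounds added by pin tool, plates incubated ≥48 hr at 37 °C, then CellTiter-Glo added for 30 min at room temperature before luminescence reading. Line: DT40 Tdp1-/- complemented with hTDP1; camptothecin omitted.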
TDP1 cell CPT: growth inhibition of DT40 Tdp1-/-;hTDP1 cells with camptothecin (screen for TDP1 inhibitors) | chicken DT40 Tdp1-/-;hTDP1 cells + 20 nM CPT, ATP luminescence, 48 h | Potency, µM (series often up to 46.2 µM), actives largely listed as inhibitors | actives 12% (n = 420,000); note: nearly all actives have a fitted effect of over 55% in size
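Chicken DT40 Tdp1-/- cells stably complemented with human TDP1 were seeded at 400 cells/well in medium containing 20 nM camptothecin, exposed to pin-transferred compounds, and grown at 37 °C for at least 48 hr. Viability was read as ATP luminescence.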
GCN5L2 inh: inhibitors of human GCN5L2 histone acetyltransferase; Q92830; GCN5L2 HAT assay, ThioGlo1 CoA-SH fluorescence; Potency, µM (titrated, usually from 58.9 µM), most hits filed as inhibitors; actives 0.21% (n = 390,000); AID 504327
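ThioGlo1-coupled HAT assay: 20nM GCN5L2, 70uM acetyl-CoA, 75uM H3(1-25) peptide, pH 7.5. Fluorescence read at 340/540nm at start and after 20 min at room temperature.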
PLK1 PBD block: inhibitors of human PLK1 polo-box domain binding | P53350 | Plk1 PBD binding of FITC phosphopeptide, fluorescence polarization | Potency, µM, most hits filed as inhibitors | actives 2.8% (n = 360,000) | AID 720504; note: series mostly up to about 57 µM; nearly all actives have a fitted effect of over 65% in size
VDR inhibitor: blocks the human vitamin D receptor; P11473; VDR-SRC2-3 peptide fluorescence polarization, 2 h; Potency, µM, actives largely listed as inhibitors; actives 0.93% (n = 400,000)
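Fluorescence polarization assay of small-molecule disruption of VDR binding to coregulator peptide SRC2-3. Compounds and controls pin-transferred, then read after 2 h incubation at ambient room temperature.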
Large screens that a line does not name were inactive. Calls come from the whole dose curve; as a rule, active = well fitted curve in the direction sought with a large enough effect; inconclusive = small, poorly fitted or top-dose-only effect, or another doubt; inactive = no such curve, though single readings can be large; an effect the other way counts as inactive or inconclusive.

O=C(CSc1nc(Nc2ccccc2)nc(N2CCOCC2)n1)N1CCc2ccccc21	TDP1 cell noCPT 18µM, TDP1 cell CPT inconclusive
CC(C)(C)OC(=O)C(C)(C)Sc1nnc(N)s1	none
CCc1nnc(SCc2ccc(OC)cc2)c2cc3sc(C)cc3n12	none (no result: PLK1 PBD block)
O=C(C1=C[C@H](c2ccc3c(c2)OCO3)C[C@H](OCCCCO)O1)N1CCN(Cc2ccc3c(c2)OCO3)CC1	TDP1 cell noCPT 18µM, TDP1 cell CPT inconclusive
Oc1c(CN2CCCCC2)ccc2cccnc12	TDP1 cell noCPT 1µM, TDP1 cell CPT 1.6µM (no result: TDP1 inh, GCN5L2 inh)
COc1ccc(C)cc1NS(=O)(=O)c1ccc2c3c(cccc13)C(=O)N2	TDP1 cell noCPT inconclusive, TDP1 cell CPT 4.1µM (no result: PLK1 PBD block)
CNC(=O)c1c(C)noc1C	none
CCCC(=O)NC(c1ccc(Cl)cc1Cl)c1ccc2cccnc2c1O (configuration not stated)	TDP1 cell noCPT 4.6µM, TDP1 cell CPT 4.1µM (no result: TDP1 inh)
CCCCOC(=O)c1ccc(NC(=O)CSc2nc3c(c(=O)[nH]2)CCC3)cc1	TDP1 cell noCPT inconclusive, TDP1 cell CPT inconclusive (no result: PLK1 PBD block)
Cc1ccc(C(=O)N(Cc2cc3cc4c(cc3nc2N2CCOCC2)CCC4)CC2CCCO2)s1 (configuration not stated)	none (no result: TDP1 inh, GCN5L2 inh, PLK1 PBD block, VDR inhibitor)
COC(=O)c1ccc(CN2C(=O)c3ccccc3C2=O)cc1	none
Cc1ccc(NC(=O)NCc2c(-n3cccc3)sc3c2CCCC3)c(Cl)c1	TDP1 cell noCPT 23.1µM, TDP1 cell CPT inconclusive (no result: PLK1 PBD block)
Cc1cc(Oc2ccc(=O)n(C)n2)nc(SCCOc2ccccc2)n1	TDP1 cell noCPT inconclusive (no result: TDP1 inh)
COc1ccc(Cl)cc1NC(=O)COc1cccc2c(=O)n(C)ccc12	TDP1 cell noCPT inconclusive (no result: PLK1 PBD block)
CSc1nc(N)c2ncn([C@H]3O[C@H](COP(=O)(O)OP(=O)(O)OP(=O)(O)O)[C@@H](O)[C@@H]3O)c2n1	TDP1 cell noCPT inconclusive (no result: PLK1 PBD block)
Cc1sc2nc(SCC(=O)NCc3ccco3)n(C)c(=O)c2c1C	TDP1 cell noCPT inconclusive
Cc1ccc(NC(=O)CCC(=O)OCC(=O)c2ccc(Oc3ccc([N+](=O)[O-])cc3)cc2)cc1C	GCN5L2 inh inconclusive
O=C1CN(C(=O)c2cc([N+](=O)[O-])ccc2Cl)C(c2ccc(F)cc2)c2cc(F)ccc2N1 (configuration not stated)	TDP1 cell noCPT 14.6µM, TDP1 cell CPT inconclusive
CCCCC(=O)NC(c1ccc(Cl)cc1)c1ccc2cccnc2c1O (configuration not stated)	TDP1 cell noCPT 1.2µM, TDP1 cell CPT 1.3µM, PLK1 PBD block 27µM, VDR inhibitor inconclusive (no result: TDP1 inh, GCN5L2 inh)
COc1cccc(NC(=O)NNC(=O)CCc2ccc(O)c(O)c2)c1	none
CC(C)C(=O)Nc1cccc(C(=O)Nc2nnc(CC(C)(C)C)s2)c1	TDP1 cell noCPT inconclusive (no result: PLK1 PBD block)
N#Cc1cccc(-c2nc(N3CCNCC3)c3ccccc3n2)c1	TDP1 cell noCPT 18µM, TDP1 cell CPT inconclusive (no result: PLK1 PBD block)
O=C(CCS(=O)(=O)c1ccc2c(c1)NC(=O)CS2)NCCc1ccccc1	none
COc1ccc(-n2nnnc2C(CCc2ccccc2)N2CCN(C/C=C/c3ccccc3)CC2)cc1 (configuration not stated)	TDP1 cell noCPT 16.4µM, TDP1 cell CPT inconclusive (no result: TDP1 inh, GCN5L2 inh, VDR inhibitor)
CCCNC(=S)Nc1ccc(Oc2ccccc2)cc1	TDP1 cell noCPT 16µM, TDP1 cell CPT inconclusive
CCC1C(=O)NCCN1Cc1ccc2c(c1)CN(Cc1cccc(OC)c1OC)CCO2 (configuration not stated)	TDP1 cell CPT 0.73µM (no result: TDP1 inh, GCN5L2 inh, PLK1 PBD block, VDR inhibitor)
CC1(C)Cc2nc3oc4c(N5CCOCC5)ncnc4c3cc2CO1	TDP1 cell CPT inconclusive
O=S(=O)(NCC(Nc1ccc(Cl)cc1)c1ccccc1)c1ccccc1 (configuration not stated)	TDP1 cell noCPT 16µM, TDP1 cell CPT inconclusive
O=C([C@@H]1C[C@@H](Sc2nc3ccccc3[nH]2)CN1CC1CCCCC1)N1CCOCC1	none (no result: TDP1 inh, GCN5L2 inh, PLK1 PBD block, VDR inhibitor)
CC1CCCN(c2c([N+](=O)[O-])c(=O)oc3ccccc23)C1 (configuration not stated)	TDP1 cell noCPT inconclusive, TDP1 cell CPT 16µM
Cc1cc(Cl)ccc1OCC(=O)Nc1cccc(S(=O)(=O)NC2=NCCCCC2)c1	TDP1 cell noCPT 18.4µM, TDP1 cell CPT 11.6µM
COc1ccc(OC)c(Nc2ncnc3c2cnn3-c2cccc(C)c2)c1	TDP1 cell noCPT 4.6µM, TDP1 cell CPT 5.2µM
S=C(NCc1ccco1)Nc1ccccn1	TDP1 cell noCPT inconclusive
COc1ccc(NC(=O)c2cc(C3CCCCN3C(=O)c3cccs3)on2)c(C)c1 (configuration not stated)	TDP1 cell noCPT 21µM, TDP1 cell CPT 21µM (no result: TDP1 inh, GCN5L2 inh, VDR inhibitor)
Cc1ccccc1-c1nc2scc(CCNC(=O)c3ccco3)n2n1	TDP1 cell noCPT inconclusive, TDP1 cell CPT inconclusive (no result: PLK1 PBD block)
O/N=C/c1ccccc1Oc1ccc(Cl)cc1	TDP1 cell noCPT 16µM, TDP1 cell CPT inconclusive, PLK1 PBD block 8.4µM, VDR inhibitor inconclusive
CCOc1ccc(NC(=O)CC2C(=O)N(c3ccc(OC)c(Cl)c3)C(=S)N2C2CC2)cc1 (configuration not stated)	TDP1 cell noCPT inconclusive
N#CC(=C1C=CC(=NO)C(Cl)=C1)c1ccc(Cl)cc1	TDP1 cell noCPT 3.7µM, TDP1 cell CPT 4.6µM, VDR inhibitor inconclusive (no result: TDP1 inh, GCN5L2 inh)
COc1ccc(-c2c(-c3cc(OC)cc(OC)c3)n(C)c3ccc(-c4cnc(OC)nc4)cc23)cc1	TDP1 cell noCPT 18.4µM, TDP1 cell CPT 20.6µM
COc1ccc(S(=O)(=O)Nc2ccc(-c3ccc4nncn4n3)cc2)c(OC)c1	TDP1 cell noCPT 10.3µM, TDP1 cell CPT 9.2µM, PLK1 PBD block 18.9µM, VDR inhibitor inconclusive
COc1ccc(C(=O)NCN2CCN(c3ccccc3)CC2)cc1OC	none
COc1ccc(-c2cc(-c3ccccc3)nc(SCC(=O)CC(=O)OC(C)C)c2C#N)cc1	TDP1 cell noCPT inconclusive, TDP1 cell CPT inconclusive (no result: PLK1 PBD block)
COc1ccc(-c2ccc(NS(=O)(=O)c3ccc(F)c(C(F)(F)F)c3)cc2)nn1	TDP1 cell noCPT inconclusive, TDP1 cell CPT inconclusive (no result: PLK1 PBD block)
